Measurements: PubChem BioAssay (Tox21)
A number with no mark means an inactive call. Inconclusive results are not listed. A call without a number means that no potency is given here. Active and inactive are the calls of the source. Unless noted, calls follow the shape of the dose curve; as a rule, active = well fitted curve in the direction sought with a large enough effect in the repeat runs; inconclusive = weak or mixed curves; inactive = no such curve, though single readings can be large; an effect the other way counts as inactive or inconclusive.

Columns and labels:
[1] = qHTS assay to identify small molecule antagonists of the estrogen related receptor (ERR) signaling pathway from Tox21 library - cell viability counter screen (AID 1224834); also: nearly all actives have a fitted effect of over 30% in size; also: potency is read from the fitted curve at half-maximal effect
Outline: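 ERR cells, 2,000/well; 6 h settle at 37 C/5% CO2; pin-tool compound transfer in DMSO; 17.5 h at 37 C; CellTiter-Fluor, 30 min; fluorescence intensity.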

[2] = molecular target: Luciferin 4-monooxygenase (Photinus pyralis) (UniProt P08659); experiment: qHTS assay to identify small molecule inhibitors of firefly luciferase (AID 1224835); also: nearly all actives have a fitted effect of over 25% in size
Outline: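 Quantitative HTS format; KM concentrations of both substrates. Purified P. pyralis FLuc activity quantified from luminescence images.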

[3] = qHTS assay to identify small molecule agonists of the constitutive androstane receptor (CAR) signaling pathway - cell viability counter screen (AID 1224836); also: nearly all actives have a fitted effect of over 45% in size; also: potency is read from the fitted curve at half-maximal effect
Outline: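 Compound titrations (15 concentrations) went onto HepG2-CYP2B6-hCAR cells 4 h after seeding, alongside PK11195 at a final 0.75 uM; a 23 h, 37 C/5% CO2 incubation preceded CellTiter-Fluor viability measurement.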

[4] = qHTS assay to identify small molecule antagonists of the constitutive androstane receptor (CAR) signaling pathway - cell viability counter screen (AID 1224837); also: nearly all actives have a fitted effect of over 45% in size; also: potency is read from the fitted curve at half-maximal effect
Outline: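 Viability was measured with CellTiter-Fluor in a HepG2 line carrying stably transfected hCAR and a CYP2B6-2.2kb construct. Cells were exposed for 23 hr at 37 C to 15 compound concentrations with 50 nM CITCO as agonist.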

[5] = molecular target: Nuclear receptor subfamily 1 group I member 3 (Homo sapiens) (UniProt Q14994); experiment: qHTS assay to identify small molecule antagonists of the constitutive androstane receptor (CAR) signaling pathway (AID 1224838);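 also: HepG2 cells stably expressing hCAR with CYP2B6 luciferase reporter stimulated by CITCO; potency is read from the fitted curve at half-maximal effect; nearly all actives have a fitted effect of over 40% in size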
Outline: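 Antagonist mode used CITCO at a final 50 nM to activate CAR in human hepatoma HepG2 cells carrying stable hCAR and a 2.2 kb CYP2B6 promoter-luciferase construct. Compounds were tested at 15 concentrations over 24 h, with luminescence as the end point.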

[6] = qHTS assay to identify small molecule antagonists of the estrogen related receptor signaling pathway with the pleiotropic PPARgamma coactivator (PGC) from Tox21 10K library (AID 1224841; call rule not given here; also: actives are mostly falling curves and most rising ones were filed inactive; nearly all actives have a fitted effect of over 50% in size; also: potency is read from the fitted curve at half-maximal effect)
Outline: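 Steps: plate 2,000 PGC/ERR cells per well; incubate 6 h at 37 C with 5% CO2; transfer compounds from DMSO stocks by pin tool; incubate 18 h at 37 C; add One-Glo; measure luminescence 30 min later.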

[7] = qHTS assay to identify small molecule agonists of the estrogen related receptor signaling pathway with the pleiotropic PPARgamma coactivator (PGC) from Tox21 10K library (AID 1224842); also: nearly all actives have a fitted effect of over 15% in size
Outline: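 PGC/ERR reporter cells (NTP line) were seeded 2,000 per well, rested 6 h at 37 C/5% CO2, then pin-dosed with compounds in DMSO for 18 h at 37 C; luciferase read by One-Glo luminescence after 30 min at room temperature.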

[8] = molecular target: Thyrotropin receptor (Homo sapiens) (UniProt P16473); experiment: qHTS assay to identify small molecule agonists of the thyroid stimulating hormone receptor (TSHR) signaling pathway (AID 1224843; calls by dose curve; also: nearly all actives have a fitted effect of over 45% in size)
Outline: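 Using 15 concentrations per compound in triplicate, cAMP production was monitored in TSHR-HEK293 cells after 30 min compound incubation at RT; HTRF reagents followed, with fluorescence intensity recorded after 1 h.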

[9] = qHTS assay to identify small molecule agonists of the hypoxia (HIF-1) signaling pathway - cell viability counter screen (AID 1224844; calls by dose curve; also: nearly all actives have a fitted effect of over 50% in size; also: potency is read from the fitted curve at half-maximal effect)
Outline: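 Cytotoxicity was measured in parallel with the HRE-driven beta-lactamase readout: after 17 hrs of compound exposure at 37C, HRE-bla ME-180 cells received CellTiter-Glo and luminescence was recorded 30 min later.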

[10] = qHTS assay to identify small molecule agonists of the hypoxia (HIF-1) signaling pathway (AID 1224846; active = well fitted activation curve with a large enough effect in the signal ratio in the repeat runs, not every such curve was filed as active; the % refers to the signal ratio)
Outline: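 Compounds from the Tox21 10K library, dissolved in DMSO, are tested for induction of a hypoxia response element–controlled beta-lactamase reporter in ME-180 cells. Exposure lasts 17 hrs at 37C after a 5 hr settling period, followed by CCF4-AM FRET substrate.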

[11] = qHTS assay to identify small molecule antagonists of the estrogen related receptor (ERR) signaling pathway from Tox21 library (AID 1224848); also: nearly all actives have a fitted effect of over 50% in size; also: potency is read from the fitted curve at half-maximal effect
Outline: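 Tox21 10K compounds in DMSO tested for ERR pathway antagonism in NTP's ERR cell line; 18 h, 37 C exposure; ONE-Glo luminescence.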

[12] = qHTS assay to identify small molecule agonists of the estrogen related receptor (ERR) signaling pathway from Tox21 library (AID 1224849; calls by dose curve; also: nearly all actives have a fitted effect of over 15% in size); settings: ERR reporter cell line, ONE-Glo luciferase, 18 h; at 92.4 µM (top of the series) unless noted
Outline: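 Cells carrying the ERR reporter were plated and allowed to settle for 6 h, exposed to library compounds for 18 h at 37 C, then lysed with ONE-Glo and luminescence measured.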

[13] = qHTS RealTime-Glo MT Cell Viability Assay in HEK293 cells - 32 hour (AID 1224868); also: nearly all actives have a fitted effect of over 50% in size; also: potency is read from the fitted curve at half-maximal effect
Outline: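 Assay medium contained NanoLuc luciferase plus cell-permeant prosubstrate, added with HEK293 cells at 600 cells/well. After 5 h at 37 C/5% CO2 compounds were added; plates stayed at 37 C for 40 h with serial luminescence reads.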

[14] = A CellTox Green Cytotoxicity Assay to monitor cytotoxicity in HEK293 cells - 0 hour (AID 1224869); also: nearly all actives have a fitted effect of over 50% in size
Outline: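 Cells (HEK293, 600/well) and dye reagent are dispensed together. After 5 h at 37 C, 23 nL compound is pinned in. Plates stay at 37 C for 40 h with fluorescence read at 0h, 8h, 16h, 24h, 32h and 40h.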

[15] = qHTS assay to identify small molecule antagonists of the estrogen related receptor signaling pathway with the pleiotropic PPARgamma coactivator (PGC) from Tox21 10K library - cell viability counter screen (AID 1224840; active = well fitted cell-killing curve with a large enough effect in the repeat runs, not every such curve was filed as active; also: nearly all actives have a fitted effect of over 40% in size)
Outline: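 Multiplexed viability counter screen in the PGC/ERR cell line: cells treated with DMSO-dissolved compounds for 17.5 hours at 37 C, then viability measured as CellTiter-Fluor fluorescence.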

[16] = qHTS assay to identify small molecule agonists of H2AX (AID 1224845; active = well fitted activation curve with a large enough effect in the signal ratio in the repeat runs, not every such curve was filed as active; the % refers to the signal ratio)
Outline: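 Wild-type CHO-K1 cells plated overnight, then exposed 3 hr at 37C to compounds at 15 concentrations (0.76% DMSO). Lysed, then HTRF anti-pH2AX(S139)-cryptate/anti-H2AX-d2 detection after 24 hr at room temperature; emissions 665 and 620 nm.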

[17] = qHTS assay to identify small molecule agonists of H2AX - cell viability counter screen (AID 1224847; calls by dose curve; also: top concentration of the series differs between compounds; nearly all actives have a fitted effect of over 30% in size)
Outline: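 Read-out: CellTiter-Glo luminescence, 30 min RT. Cells: wild-type CHO-K1, 1000/well, 10% FBS, plated overnight at 37C. Treatment: 15 concentrations, 3 hr, 37C, 0.76% DMSO.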

[18] = qHTS RealTime-Glo MT Cell Viability Assay in HepG2 cells - 24 hour (AID 1224867); also: nearly all actives have a fitted effect of over 50% in size
Outline: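 qHTS, HepG2, 600 cells/well, RealTime-Glo (NanoLuc + prosubstrate) added with cells; 5 h preincubation; DMSO compound addition; 37 C; luminescence at 0/8/16/24/32/40 h.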

Chain of Luciferin 4-monooxygenase (Photinus pyralis) (P08659 whole entry, looked up): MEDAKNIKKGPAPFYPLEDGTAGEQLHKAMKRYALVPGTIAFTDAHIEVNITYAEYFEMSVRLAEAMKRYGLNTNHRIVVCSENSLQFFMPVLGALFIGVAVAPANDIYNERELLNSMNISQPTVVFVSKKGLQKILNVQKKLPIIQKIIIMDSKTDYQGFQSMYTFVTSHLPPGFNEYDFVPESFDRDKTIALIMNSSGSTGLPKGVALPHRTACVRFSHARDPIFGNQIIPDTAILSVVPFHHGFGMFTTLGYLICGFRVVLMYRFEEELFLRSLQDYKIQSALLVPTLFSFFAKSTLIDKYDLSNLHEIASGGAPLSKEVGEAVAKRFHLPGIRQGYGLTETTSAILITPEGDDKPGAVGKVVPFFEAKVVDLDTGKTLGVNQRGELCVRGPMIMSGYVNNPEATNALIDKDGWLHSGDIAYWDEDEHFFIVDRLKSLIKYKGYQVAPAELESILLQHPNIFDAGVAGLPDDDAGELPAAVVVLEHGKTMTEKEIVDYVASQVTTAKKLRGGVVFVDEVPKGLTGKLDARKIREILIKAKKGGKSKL
Chain of Thyrotropin receptor (Homo sapiens) (P16473 whole entry, looked up): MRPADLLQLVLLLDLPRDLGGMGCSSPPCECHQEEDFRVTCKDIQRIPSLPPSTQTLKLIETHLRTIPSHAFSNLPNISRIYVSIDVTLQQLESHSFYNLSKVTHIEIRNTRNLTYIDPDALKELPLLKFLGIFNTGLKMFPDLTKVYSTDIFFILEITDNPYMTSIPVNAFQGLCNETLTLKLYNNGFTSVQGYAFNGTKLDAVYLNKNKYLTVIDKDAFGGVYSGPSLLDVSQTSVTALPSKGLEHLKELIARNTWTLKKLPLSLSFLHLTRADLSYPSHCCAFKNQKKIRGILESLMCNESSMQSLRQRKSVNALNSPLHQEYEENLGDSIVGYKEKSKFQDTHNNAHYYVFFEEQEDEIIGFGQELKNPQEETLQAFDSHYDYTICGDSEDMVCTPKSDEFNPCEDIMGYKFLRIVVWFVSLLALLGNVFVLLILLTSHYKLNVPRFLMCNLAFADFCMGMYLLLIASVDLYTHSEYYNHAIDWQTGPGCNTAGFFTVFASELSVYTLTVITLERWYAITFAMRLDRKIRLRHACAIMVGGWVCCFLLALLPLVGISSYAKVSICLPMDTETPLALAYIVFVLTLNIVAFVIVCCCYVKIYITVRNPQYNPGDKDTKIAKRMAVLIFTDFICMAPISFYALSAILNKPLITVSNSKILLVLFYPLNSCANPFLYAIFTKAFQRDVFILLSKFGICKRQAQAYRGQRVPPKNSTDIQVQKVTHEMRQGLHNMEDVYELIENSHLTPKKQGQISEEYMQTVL
Chain of Nuclear receptor subfamily 1 group I member 3 (Homo sapiens) (Q14994 whole entry, looked up): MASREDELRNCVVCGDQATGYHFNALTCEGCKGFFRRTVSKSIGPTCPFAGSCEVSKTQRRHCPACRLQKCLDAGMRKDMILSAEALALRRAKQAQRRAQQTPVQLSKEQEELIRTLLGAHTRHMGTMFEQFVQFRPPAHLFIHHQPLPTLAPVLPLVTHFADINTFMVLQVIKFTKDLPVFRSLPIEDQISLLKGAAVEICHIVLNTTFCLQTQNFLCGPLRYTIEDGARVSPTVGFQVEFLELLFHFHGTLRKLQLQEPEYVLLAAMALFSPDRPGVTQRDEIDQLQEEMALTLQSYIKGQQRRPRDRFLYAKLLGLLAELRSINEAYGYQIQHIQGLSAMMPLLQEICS

Question: For `CC(C)C[C@H](NC(=O)[C@H](Cc1ccccc1)NC(=O)c1cnccn1)B(O)O`, which Potency [1] is on record?
Answer: Its Potency is 84.1 nM (active).

Question: And the Potency [2]?
Answer: The Potency was “inactive”.

Question: And the Potency [3]?
Answer: Its Potency is 298 nM (active).

Question: And the Potency [4]?
Answer: The Potency was 266 nM (active).

Question: What about the Potency [5] of the same compound?
Answer: Its Potency is 37.6 nM (active).

Question: And the Potency [6]?
Answer: Its Potency is 18.8 nM (active).

Question: And the Potency [7]?
Answer: Its Potency is “inactive”.

Question: And the Potency [8]?
Answer: Its Potency is “inactive”.

Question: What about the Potency [9] of the same compound?
Answer: The Potency was 21.3 nM (active).

Question: And the outcome [10]?
Answer: Its outcome is “inactive”.

Question: And the Potency [11]?
Answer: Its Potency is 23.7 nM (active).

Question: What about the activity change, positive = activation [12] of the same compound?
Answer: Its activity change, positive = activation is -63.1% [at 42.5 µM].

Question: What about the Potency [13] of the same compound?
Answer: Its Potency is 37.9 nM (active).

Question: What about the Potency [14] of the same compound?
Answer: The Potency was “inactive”.

Question: For `CCC(C)C1N=C(C)C(C)S1` (stereo not given), which Potency [1] is on record?
Answer: The Potency was “inactive”.

Question: And the Potency [2]?
Answer: Its Potency is “inactive”.

Question: And the Potency [3]?
Answer: The Potency was “inactive”.

Question: And the Potency [4]?
Answer: The Potency was “inactive”.

Question: What about the Potency [15] of the same compound?
Answer: The Potency was “inactive”.

Question: And the Potency [6]?
Answer: The Potency was “inactive”.

Question: What about the Potency [7] of the same compound?
Answer: The Potency was “inactive”.

Question: What about the Potency [8] of the same compound?
Answer: Its Potency is “inactive”.

Question: And the Potency [9]?
Answer: The Potency was “inactive”.

Question: And the Potency [16]?
Answer: Its Potency is “inactive”.

Question: What about the outcome [10] of the same compound?
Answer: Its outcome is “inactive”.

Question: And the Potency [17]?
Answer: The Potency was “inactive”.

Question: And the Potency [11]?
Answer: Its Potency is “inactive”.

Question: What about the activity change, positive = activation [12] of the same compound?
Answer: Its activity change, positive = activation is -2.96%.

Question: And the outcome [18]?
Answer: Its outcome is “inactive”.

Question: What about the Potency [13] of the same compound?
Answer: The Potency was “inactive”.

Question: And the Potency [14]?
Answer: The Potency was “inactive”.

Question: What does the source list for `CCCCCCCCCCCCSC#N`?
Answer: Potency [1]: inactive; Potency [2]: inactive; Potency [3]: inactive; Potency [4]: inactive; Potency [15]: inactive; Potency [6]: inactive; Potency [7]: inactive; Potency [8]: inactive; Potency [9]: inactive; Potency [16]: inactive; outcome [10]: inactive; Potency [17]: inactive; Potency [11]: inactive; activity change, positive = activation [12]: 0.292%; outcome [18]: inactive; Potency [13]: inactive; Potency [14]: inactive

Question: For `CC/C=C\CCO`, which Potency [1] is on record?
Answer: The Potency was “inactive”.

Question: What about the Potency [2] of the same compound?
Answer: Its Potency is “inactive”.

Question: What about the Potency [3] of the same compound?
Answer: Its Potency is “inactive”.

Question: And the Potency [4]?
Answer: Its Potency is “inactive”.

Question: And the Potency [15]?
Answer: Its Potency is “inactive”.

Question: What about the Potency [6] of the same compound?
Answer: The Potency was “inactive”.

Question: What about the Potency [7] of the same compound?
Answer: The Potency was “inactive”.

Question: And the Potency [9]?
Answer: Its Potency is “inactive”.

Question: What about the Potency [16] of the same compound?
Answer: The Potency was “inactive”.

Question: And the outcome [10]?
Answer: Its outcome is “inactive”.

Question: And the Potency [17]?
Answer: The Potency was “inactive”.

Question: What about the Potency [11] of the same compound?
Answer: The Potency was “inactive”.

Question: And the activity change, positive = activation [12]?
Answer: The activity change, positive = activation was 0.448%.

Question: And the outcome [18]?
Answer: Its outcome is “inactive”.

Question: What about the Potency [13] of the same compound?
Answer: Its Potency is “inactive”.

Question: And the Potency [14]?
Answer: The Potency was “inactive”.

Question: Which results are given for `CC(C)(C)c1cc(C=O)cc(C(C)(C)C)c1O`?
Answer: Potency [1]: inactive; Potency [2]: inactive; Potency [3]: inactive; Potency [4]: inactive; Potency [15]: inactive; Potency [8]: inactive; Potency [9]: inactive; Potency [16]: inactive; outcome [10]: inactive; Potency [17]: inactive; outcome [18]: inactive; Potency [13]: inactive; Potency [14]: inactive

Question: For `CNc1ccccc1`, which Potency [1] is on record?
Answer: The Potency was “inactive”.

Question: And the Potency [2]?
Answer: Its Potency is “inactive”.

Question: And the Potency [3]?
Answer: Its Potency is “inactive”.

Question: And the Potency [4]?
Answer: Its Potency is “inactive”.

Question: What about the Potency [15] of the same compound?
Answer: The Potency was “inactive”.

Question: And the Potency [6]?
Answer: The Potency was “inactive”.

Question: And the Potency [7]?
Answer: Its Potency is “inactive”.

Question: What about the Potency [9] of the same compound?
Answer: Its Potency is “inactive”.

Question: What about the outcome [10] of the same compound?
Answer: The outcome was “inactive”.

Question: And the Potency [11]?
Answer: Its Potency is “inactive”.

Question: What about the outcome [18] of the same compound?
Answer: Its outcome is “inactive”.

Question: What about the Potency [13] of the same compound?
Answer: The Potency was “inactive”.

Question: What about the Potency [14] of the same compound?
Answer: Its Potency is “inactive”.
